In PubChem BioAssay AID456 (Sanford-Burnham Center for Chemical Genomics, 2006) one finds inhibition data, which are given here for 29 compounds.

Structures are written as SMILES. The campaign covered roughly 10,000 compounds. About 25 (0.2%) were called active. The entries come from a sample that favours actives as a whole. Where a call stands in place of a potency, no number is given. Potency and affinity values are given separately. A number with no mark means an inactive call.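 Rule for the calls: active = top tenth filtered wells with inhibition above zero that passed visual or statistical confirmation; inactive = the rest, including hits rejected on review.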

A short description of this test: inhibitors of TNFa-induced VCAM-1 surface display, imaging, high-content imaging, pooled HUVEC, TNFa stimulus (AID 456).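 For inhibition: VCAM-1 immunofluorescence minus red nonspecific channel after plate median normalization.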 The following applies: HUVEC TNFa-induced VCAM-1 surface expression, immunofluorescence imaging;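 compounds screened at 5 µM final in the well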.
`COCc1nnc(NC(=O)CCCOc2ccccc2)s1`: the inhibition entry is “inactive”.

Turning to `Cc1nc2sccn2c(=O)c1CCN1CCC(=C(c2ccc(F)cc2)c2ccc(F)cc2)CC1`, the inhibition was 87.2%.

For `CCOC(=O)c1c(C)oc2ccc(O)c(CN(C)C)c12`, the inhibition entry was “inactive”. As for `C=CCSC1=C(C#N)C(c2ccccc2OCC)CC(=O)N1` (centres undefined), the inhibition entry is “inactive”. Consider `Cc1ccc(-c2cc(C(F)F)n3ncc(C(=O)N4CCN(c5ccccn5)CC4)c3n2)cc1`, for which the inhibition is 80.5% (active). On to `O=C(CSc1nnnn1Cc1ccccc1)Nc1ccc2c(c1)OCO2`, for which the inhibition result was “inactive”. Consider `CCCCN(CCCC)CCn1cnc2c([nH]c3ccc(OC)cc32)c1=O`, for which the inhibition entry is “inactive”. With `CCn1c(-c2cc(Br)ccc2O)n[nH]c1=S` the entry was “inactive”; with `CCOC(=O)CNC(=O)c1c(C)nn(-c2ccccc2)c1Cl`, “inactive”. As to `COC(=O)c1c(N)sc(C(=O)N2CCOCC2)c1C`, the inhibition entry is “inactive”. As to `Cc1ccc(NC(=O)CCC(=O)O)cc1F`, the inhibition entry was “inactive”. In the case of `CC1=C(C(=O)OC2CCCCC2)C(c2ccc(C)o2)C2=C(CC(C)(C)CC2=O)N1` (centres undefined), the inhibition result is “inactive”. For `CCOc1ccc2cc(C#N)c(SCC(=O)N3CCCC3)nc2c1`, the inhibition entry is “inactive”. As for `O=C(Nc1ccc(N2CCOCC2)c(F)c1)c1ccncc1`, the inhibition entry was “inactive”. On to `CCOC(=O)c1sc(N)c(C(=O)OCC)c1COC(=O)C1CC(=O)N(Cc2ccco2)C1` (centres undefined), for which the inhibition result was “inactive”. As for `c1cc2c(cc1Nc1nc(-c3ccc4c(c3)OCO4)cs1)OCCO2`, the entry is “inactive”; as for `CCC(=O)O[C@]1(C(=O)CCl)[C@@H](C)C[C@H]2[C@@H]3CCC4=CC(=O)C=C[C@]4(C)[C@@]3(F)[C@@H](O)C[C@@]21C`, 78.5% (active); as for `CN(C)c1ccc(C(=O)OCC(=O)NC2CCCCC2)cc1`, “inactive”. Take `O=C(c1nn2cccnc2c1Cl)N1CCN(c2ccccc2)CC1`: the inhibition entry is “inactive”.

As to `CN(c1cccc(NC(=O)COc2ccccc2)c1)S(C)(=O)=O`, the inhibition entry was “inactive”. As for `Cc1ccc(NC(=O)c2ccco2)c(NC(=O)CN2C(=O)c3ccccc3C2=O)c1`, the inhibition entry is “inactive”. Turning to `c1ccc(Cn2ncc3c2ncn2c(-c4ccncc4)nnc32)cc1`, the inhibition entry was “inactive”. Turning to `Cc1cc(Cl)ccc1NC(=O)CSc1nnc(Cc2cccs2)n1Cc1ccco1`, the inhibition entry is “inactive”. On to `COc1ccc(-c2nn3c(-c4ccncc4)nnc3s2)cc1OC`, for which the inhibition entry is “inactive”. As for `COc1ccccc1N1CCN(C(=O)C(Cc2ccccc2)NC(=O)C2CCCCC2)CC1` (centres undefined), the inhibition result is “inactive”. Turning to `O=C(CSc1nc2ccsc2c(=O)n1NC(=O)c1ccccc1)Nc1nccs1`, the inhibition entry was “inactive”. For the compound `O=C(c1cnn2c(C(F)F)cc(-c3ccccc3)nc12)N1CCN2CCCC2C1` (centres undefined), the inhibition entry was “inactive”. With `COc1ccc2cc(CN(CCO)C(=O)c3ccccc3F)c(=O)[nH]c2c1` the entry was “inactive”; with `COc1ccc(N2C(=O)CCC(C(=O)N3CCCCC3)C2c2ccc(OC)c(OC)c2)cc1` (centres undefined), “inactive”.

Usually inhibition stands for the change of the read-out against control, counted positive when it falls.
